Results published in ChEMBL document CHEMBL4513216, “Probing the Open Global Health Chemical Diversity Library for Multistage-Active Starting Points for Next-Generation Antimalarials” (ACS Infect Dis, 2020).
Screen size: about 68,000 compounds; about 2,700 (4%) showed an effect of 50% or more. Many of the other results were omitted from the sample, so strong results are more common in it than they were.

System: Plasmodium berghei
Test: Screen against P. berghei liver stage (PbLuc), transformed with Luciferase, at 2uM
Format: functional, HepG2
Conditions: tested at 2 uM

SMILES	INHIBITION
CC1(c2ccc(Br)cc2)CC(=O)N(CCC(N)=O)C1=O (stereo not given)	-10%
Cc1c(C(=O)N(C)CC(F)(F)F)nnn1-c1ccccc1Cl	-20.76%
CC(=O)N1CCO[C@@H]2CN(S(=O)(=O)c3ccc(C)cc3)CC[C@@H]2C1	-24.35%
Cc1noc(C)c1CN1C(=O)[C@@H]2CC[C@H]1CN(Cc1cccnc1N)C2	31.38%
CC(C)NC(=O)C1CN(C(=O)Nc2cccc(F)c2)CC12CCOCC2 (stereo not given)	9.53%
CCN1CCC2(COCc3c(C)nc(N(C)C)nc32)C1 (stereo not given)	25.31%
Cc1nc(C)n(CC2CCCCN2CC(=O)NC2CCOCC2)n1 (stereo not given)	60.31%
CN(C)C(=O)Cc1ccccc1NCc1noc(-c2ccccc2)n1	22.19%
CC1=C(C#N)C(=O)N(C)C(=O)/C1=C\C1=Cc2ccccc2OC1	53.81%
O=c1cc(N2CCCC2)cnn1CC(F)F	18.81%
CSCc1noc(Cn2ncn3cccc3c2=O)n1	46.15%
Cc1cc(C)c(CNC(=O)NCC2Cc3ccccc32)c(=O)[nH]1 (stereo not given)	45.16%
COc1nccnc1N1CCCC2(C1)C(=O)N(C)c1ccccc12 (stereo not given)	-8.8%
Cc1noc(CCCC(=O)N2CCCCC2CNS(C)(=O)=O)n1 (stereo not given)	30.58%
Cc1cccc(Cn2cc(C)c(N)n2)c1	62.99%
Cc1cc(C)cc(OCC(=O)N2CCCN(CC(N)=O)CC2)c1	-28.76%
Cc1nc(CN2CCOC3(CCCC3)C2)oc1C	20.49%
O=C(C1CC(c2ccccc2)=NO1)N1CCCCc2ccccc21 (stereo not given)	24.84%
COc1cccc(F)c1-c1nc2c([nH]1)c(C1CC1)nn2C	21.14%
Cc1noc(C(C)N2CCN(CCOCC(F)(F)F)CC2)n1 (stereo not given)	36.95%
O=C(c1ccccn1)N1C[C@@H]2OCC(=O)N(CC3CCCCC3)[C@@H]2C1	56.16%
OCCOCc1n[nH]c2c1CN(Cc1ccco1)C2	8.99%
CCN(CC)CCSc1ncnc2[nH]ncc12	-57.02%
Cc1ccc(S(=O)(=O)Nc2ccc(-n3nnn(C)c3=O)cc2)cc1	-2.66%
CS(=O)(=O)N1CC[C@]2(O)CCN(c3cc(C#N)ccn3)C[C@@H]2C1	19.44%
CC(=O)N(C)CC(=O)NC(C)c1ccc(OCCC(C)C)cc1 (stereo not given)	29.41%
CCn1cnnc1CNC(=O)N1CCCC1	33.82%

SMILES	INHIBITION
O=C(c1cccnc1O)N(CCO)Cc1cc(Br)ccc1F	52.89%
Nc1nc(C(=O)NCC2CCC3(CCNCC3)CO2)cs1 (stereo not given)	-51.85%
CNC(=O)CS(=O)(=O)C1CCN(S(=O)(=O)c2cccc(Cl)c2C)CC1	-52.21%
CC(C)(C)n1ncc2c1NC(=O)CC2c1ccc(C#N)cc1 (stereo not given)	7.42%
CCn1c(C)cc(C(=O)NCc2cccc(S(=O)(=O)NC)c2)c1C	62.01%
CC(C)=CCN1C(=O)[C@@H]2CC[C@H]1CN(Cc1cccnc1N)C2	16.01%
O=C(Cc1csc(-c2ccco2)n1)N1CCN(CCO)CC1	-27.91%
CC(=O)N1C[C@@H](F)[C@@H](OCc2nc3ccc(C#N)cc3[nH]2)C1	36.99%
Cc1ccc(CN2CCc3[nH]nc(C(=O)N4CCNC(=O)C4)c3C2)s1	57.85%
CC(CO)N(C)C(=O)c1cn(-c2ccc(Br)cc2)cn1 (stereo not given)	-33.03%
Cc1cc(C(=O)N2CCN(c3nc4c(C(C)C)cccc4s3)CC2)on1	61.06%
CC(C)c1noc(CCC(=O)N2CCN(C)CC2c2ccccc2)n1 (stereo not given)	57.59%
Cc1nc(C2CCCN(C(=O)c3ccc(S(C)(=O)=O)cc3)C2)no1 (stereo not given)	-6.56%
CCN1C[C@H]2C3(CCN(C(C)=O)CC3)CC[C@@]2(C(=O)N(C)C)C1	17.47%
O=C(NC1CCC1)[C@@H]1CCO[C@@H]2CCN(C3CCCC3)C[C@H]21	51.26%
CCCn1c(O)nnc1SCC1OCCc2ccccc21 (stereo not given)	-10.86%
CCc1nnc2ccc(N3CCN(S(=O)(=O)c4ccc(C)s4)CC3)nn12	-37.47%
CCOCC(=O)N1C[C@H]2CCC[C@@]2(COC)C1	42.4%
CC(c1nnc(-c2cccs2)o1)N1CCc2cncnc2C1 (stereo not given)	-9.5%
CNC(=O)C1CN(C(=O)Cc2ccc(OC)cc2)Cc2cn(C)nc21 (stereo not given)	1.75%
Cc1cc(=O)c2cc(F)ccc2n1CC(=O)O	-30.92%
CN1CC(=O)N(c2cccc(F)c2)CC12CCN(CCO)C2 (stereo not given)	-15.88%
CCn1ccc2cc(NC(=O)CC3CCCO3)ccc21 (stereo not given)	-73.93%
O=C([C@@H]1CCO[C@@H]2CCN(Cc3cccs3)C[C@H]21)N1CCCCO1	27.44%
Cc1cnc(N2CCc3ncnc(N4CCN(C)CC4)c3CC2)nc1	17.57%
COc1ccc(-c2cn([C@H](CO)CC(C)C)nn2)cn1	79.9%
OCCN(Cc1ccccc1)Cc1nc(-c2ccc3c(c2)OCO3)no1	-48.83%

SMILES	INHIBITION
CN(C(=O)c1cc(F)ccc1F)[C@@H]1CC[C@@H](O)[C@@H]1O	41.21%
CS(=O)(=O)N1CCO[C@@H]2CCN(C(=O)c3cccs3)CC[C@H]21	51.36%
CN(CCCOc1ccccc1)Cc1nc2c(cnn2C)c(=O)[nH]1	-31.57%
CS(=O)(=O)c1ccc(Cl)c(C(=O)NCCC2=CCCCC2)c1	6.92%
COc1ccc(OC2CCN(C(=O)CCc3n[nH]c(C)n3)CC2)cc1	-2.77%
CCn1cc(S(=O)(=O)NC2CCCN(CCCc3ccccc3)C2)cn1 (stereo not given)	7.21%
COCc1nnc(-c2cccc(C(=O)OC(C)C)c2)o1	33.9%
O=C(c1sccc1C1CC1)N1CCN(c2nccs2)CC1	-15.54%
COc1cccc(-c2noc(C3CCN(Cc4cccs4)C3)n2)c1 (stereo not given)	11.1%
COc1ccc(-c2ccc(C3CNCCO3)nc2)cc1 (stereo not given)	84.26%
CCOc1cc(CN(C)Cc2ccccc2)ccc1OC(F)F	-5.59%
Cc1ccc(CN2CCC3(CC2)C(=O)NCCN3CC2CC2)o1	8.62%
CC(C)NC(=O)N1C[C@@H]2C[C@H](C(=O)N3CCCC3)[C@H](C1)O2	-17.24%
COCc1nnc(C(=O)N2CCCC(O)C2)o1 (stereo not given)	30.88%
COc1ccc(CN2CCC(CO)(Cc3ccc(Cl)cc3)CC2)c(O)c1	36.34%
Cc1nc(CN(C)C2CCN(CCn3cc(C#N)cn3)C2)no1 (stereo not given)	-27.5%
CCS(=O)(=O)c1ccc(N2CCC(NC(=O)NC(C)CO)CC2)cc1 (stereo not given)	7.85%
O=C(CSc1ccc2c(c1)OCCO2)NS(=O)(=O)c1cccnc1	16.95%
O=C(N[C@H]1CN(Cc2ccsc2)[C@@H]2CCCO[C@H]12)C1CC1	-1.33%
CCC(=O)NC(C)c1ccccc1C (stereo not given)	-6.19%
CCC(CC)c1cc(CNC(=O)N2CCC[C@@H]2CO)on1	-1.89%
CC(Cn1ccnc1)NC(=O)N1CCN(Cc2ccco2)CC1 (stereo not given)	32.64%
COCCN1CC[C@]2(CN(C(=O)c3ccc[nH]3)C[C@H]2C)C1=O	16.21%
CCc1nc(CNC(C)c2cccc(N3CCCC3=O)c2)cs1 (stereo not given)	0.45%
Cc1ccc(CN2CC3(CCN(C(=O)C4CC4)CC3)CC2C(=O)O)o1 (stereo not given)	15.46%
COCCN(C(=O)c1cc(C)no1)c1ccc(C#N)cc1	-43.03%
CCc1nccn1C1CCCN(C(=O)c2ccnc(C)n2)C1 (stereo not given)	20.53%

SMILES	INHIBITION
Cc1nn(C)c(N(C)C)c1CNCc1cccc(CN(C)C(C)C)c1	44.39%
CC(CNC(=O)c1cnccn1)Oc1ccc(F)cc1 (stereo not given)	52.84%
COc1cccc(-c2noc(C3CCN(Cc4ccccc4C)C3)n2)c1 (stereo not given)	3.97%
N#Cc1cccc(CN2CCC3(CC(C(=O)NCC4CC4)=NO3)C2)c1 (stereo not given)	7.35%
O=C(c1ccc(F)cc1)N1CCC2(CCN(Cc3ccccn3)C2=O)C1 (stereo not given)	11.6%
Cc1cc(Cc2ccccc2F)cc(C2CCCNC2)n1 (stereo not given)	4.91%
Cn1ncc(C(=O)OCC2CC(=O)N(c3ccccc3)C2)c1C(F)F (stereo not given)	26.62%
CC(OCC1CC1)C(=O)N1CCCN(c2nc3ccccc3[nH]2)CC1 (stereo not given)	-38.2%
O=C(C1CC1)N1CCN2C[C@H](c3ccccc3)[C@@H](CO)[C@H]2C1	7.41%
O=C(c1ccoc1)N1CCO[C@]2(CCC[C@H]2COCc2cccnc2)C1	5.85%
COc1ccc(C(C)NCc2c[nH]nc2C)cc1OC (stereo not given)	66.4%
CCCn1cc(C(=O)NC(C)c2c(C)nn(CC)c2C)c(C)n1 (stereo not given)	51.19%
Cc1cnn(CC2CN(c3nnc(C)c(C)c3C#N)CCO2)c1 (stereo not given)	54.2%
CCOc1ccccc1OC1CCN(C(=O)c2csnn2)CC1	19.71%
CCc1n[nH]c(C2CN(C(=O)c3cnc(C)nc3CC)CCO2)n1 (stereo not given)	39.07%
O=C(CCCc1nnc(-c2ccccc2)o1)N1CCN(CCO)CC1	36.65%
O=C(O)c1ccc(CC2CCN(Cc3ccc(-c4cc[nH]n4)o3)C2)cc1 (stereo not given)	16.93%
CS(=O)(=O)NCc1cc(=O)n2c(n1)CN(CC1CC1)CCC2	33.12%
CN(c1ccc(C(N)=O)nn1)C1CCC1	-35.26%
O=C1Nc2ccccc2CC12CCCN2Cc1ccc(F)cc1 (stereo not given)	-0.14%
COC(=O)CCNC(=O)c1ccc(NC(=O)N(C)CC(C)(C)C)cc1	6.85%
Cn1cccc1C(=O)N1CC[C@H]2[C@H]1CCN2CC1CC1	-0.23%
Cc1cnc(CN2CCOC(CNc3cccnn3)C2)cn1 (stereo not given)	18.31%
Cc1ccc(C2COCCN2C(=O)c2cccc(N(C)C)c2)o1 (stereo not given)	43.34%
